Screens: PubChem, The Scripps Research Institute Molecular Screening Center
This is a sample that favours compounds with a hit; in the whole collection about 4.1% have one here.
hcDAF-12 act: H. contortus DAF-12 nuclear receptor activators, primary screen, cell-based, luminescence, HEK293, lit1-tk-luc reporter | HEK293 hcDAF-12 lit1-tk-luc reporter; 0% DMSO, 100% Δ7-dafachronic acid | activation, % at 6.8 µM | 1.4% of 370,000 active;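 active means activation above the mean of all tested compounds plus 3 SD, cut at about 5.5% in these data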;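 further: 100% = response to 3 µM Δ7-dafachronic acid high control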
ssDAF12 agonist: S. stercoralis DAF-12 nuclear receptor activators, primary screen, cell-based, luminescence, HEK293, GRIP1 co-expression, lit1-tk-luc. Nuclear hormone receptor DAF-12 (Strongyloides stercoralis). HEK293 ssDAF-12/GRIP1 lit1-tk-luc reporter; % of 3 µM dafachronic acid response. activation, % at 6.8 µM. 1% of 370,000 active. AID 652126, 2013;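 active means activation above the mean over all tested compounds plus 3 SD, cut at about 0.9% in these data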;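 further: 0% = DMSO-only wells and 100% = 3 µM delta7-dafachronic acid wells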
DAX1 inh-1: DAX1 (NR0B1) inhibitors on StAR promoter, primary screen, cell-based, luminescence, SF-1 (NR5A1), full-length DAX-1. HEK293T StAR-luciferase reporter, SF-1/DAX-1 repression relief. inhibition, % at 6.8 µM. 1.1% of 370,000 active. AID 652010, 2013;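 active means inhibition above the mean over all tested compounds plus 3 SD, cut at about 3.6% in these data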;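 further: 0% = DAX-1 cells with DMSO and 100% = cells lacking DAX-1 with DMSO; higher inhibition means more luminescence from relief of DAX-1 repression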
DAX1 inh-2: DAX1 (NR0B1) inhibitors, primary screen, cell-based, HEK293, Gal4-DAX1, luciferase luminescence | HEK293 Gal4-DAX1 luciferase reporter | Nuclear receptor subfamily 0 group B member 1 (Homo sapiens), P51843 | 0.99% of 340,000 active | inhibition, % at 6.75 µM;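 active means inhibition above the mean over all tested compounds plus 3 SD, cut at about 4.2% in these data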;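 further: 0% = DAX1-transfected cells with DMSO and 100% = empty-vector control cells with DMSO; inhibition shows as a rise in luminescence from relieved DAX1 repression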
hgDAF12 agonist: H. glycines DAF-12 receptor agonists, primary screen, cell-based, luminescence, HEK293, GAL4 fusion, UAS-luciferase. HEK293 GAL4-hgDAF12 UAS-luciferase reporter, agonist luminescence; normalized to butyrate control. activation, % at 6.8 µM. 1.8% of 370,000 active. AID 687014, 2013;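 active means activation above a cutoff set at the mean of all screened compounds plus 3 SD, cut at about 10% in these data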;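 further: 0% = DMSO wells and 100% = sodium butyrate wells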
hgDAF12 ag: H. glycines DAF-12 receptor agonists, confirmation, cell-based, luminescence, HEK293, GAL4-LBD fusion | shares compounds with hgDAF12 agonist | HEK293 GAL4-hgDAF12 luciferase reporter, agonist mode; percent of butyrate response | activation, % at 6.8 µM | 80% of 3,300 active | AID 743050, 2013;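 active means mean activation over triplicate wells above the hit cutoff derived from the earlier primary screen, cut at about 11% in these data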;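 further: 0% = DMSO low control and 100% = 2 mM sodium butyrate high control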
LXRb DAF12 ctr: LXR agonists, Gal4 luciferase reporter, confirmation, counter-screen for hgDAF-12 agonist project, cell-based, luminescence, HEK293, H. glycines campaign. shares compounds with hgDAF12 agonist. 24 h. activation, % at 6.8 µM. 3,300 tested, under 10 active. AID 743051, 2013;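 active means mean activation of the triplicate above a set limit carried over from the primary screen, none filed active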
Target sequence (P55055 whole entry, looked up, the tested form may be a part): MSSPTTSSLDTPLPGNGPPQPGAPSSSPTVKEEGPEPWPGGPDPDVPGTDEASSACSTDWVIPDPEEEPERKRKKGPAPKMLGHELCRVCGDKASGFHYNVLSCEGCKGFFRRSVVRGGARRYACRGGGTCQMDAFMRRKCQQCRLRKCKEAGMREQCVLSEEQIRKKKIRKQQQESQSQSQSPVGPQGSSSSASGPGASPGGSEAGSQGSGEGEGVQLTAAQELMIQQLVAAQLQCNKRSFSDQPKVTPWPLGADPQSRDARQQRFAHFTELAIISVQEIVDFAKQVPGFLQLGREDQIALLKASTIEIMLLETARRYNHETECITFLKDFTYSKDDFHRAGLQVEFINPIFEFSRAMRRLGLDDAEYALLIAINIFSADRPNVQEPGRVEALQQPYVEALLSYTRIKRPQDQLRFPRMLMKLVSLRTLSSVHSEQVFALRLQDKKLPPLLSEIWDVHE
The depositor's hits bear a star.

`Fc1ccc(-c2nc3ccc(Cl)cn3c2Cc2cccc(F)c2)cc1` gave hcDAF-12 act 0.7, ssDAF12 agonist -1.0, DAX1 inh-1 1.4 and hgDAF12 agonist 2.0.
Screening COC(=O)[C@H]1C[C@@]2(C)c3ccccc3N(S(=O)(=O)c3ccccc3)[C@H]2N1 returned hcDAF-12 act 2.6, ssDAF12 agonist -1.2, DAX1 inh-1 -0.5 and hgDAF12 agonist -1.6.
Screening O=C(O)C(=O)/C(=C\c1ccc([N+](=O)[O-])cc1)c1ccc2ccccc2n1 returned hcDAF-12 act 4.9, ssDAF12 agonist 0.9, DAX1 inh-1 2.8, DAX1 inh-2 2.0, hgDAF12 agonist 21.6*, hgDAF12 ag 17.9* and LXRb DAF12 ctr 0.7.
CC(=O)c1ccc(-c2cnc3c(NC=O)cc(-c4ccc(N5CCN(C)CC5)cc4)cn23)cc1 was read as hcDAF-12 act 1.5, ssDAF12 agonist -0.1, DAX1 inh-1 0.6, hgDAF12 agonist 16.6*, hgDAF12 ag 9.6 and LXRb DAF12 ctr 0.2.
Screening O=C(NCc1ccc(Cl)cc1)O[C@H]1CC[C@@]23CCCN2C(=O)CCC[C@H]3C1 returned hcDAF-12 act -1.2, ssDAF12 agonist -1.7 and hgDAF12 agonist 1.4.
COc1cc(SC)ccc1C(=O)Nc1cccc(C)n1 was read as hcDAF-12 act 2.4, ssDAF12 agonist -0.6, DAX1 inh-1 4.0*, DAX1 inh-2 1.9, hgDAF12 agonist 15.9*, hgDAF12 ag 12.4* and LXRb DAF12 ctr 0.8.
For O=C(NCCc1ccccc1)c1ccc(NC(=O)C2CC2)cc1 the results were hcDAF-12 act 1.4, ssDAF12 agonist 0.3, DAX1 inh-1 2.8, DAX1 inh-2 1.2, hgDAF12 agonist 13.7*, hgDAF12 ag 7.4 and LXRb DAF12 ctr 0.2.
Nc1ccc2oc(-c3cccc4ccccc34)nc2c1 was read as hcDAF-12 act -4.0, ssDAF12 agonist -1.3, DAX1 inh-1 -0.6, DAX1 inh-2 -1.0 and hgDAF12 agonist -7.5.
For C[C@@H]1OC(C2CCCCC2)N(C)[C@H]2C[C@H]3c4[nH]c5cccc(-c6cccc(F)c6)c5c4CCN3C(=O)[C@@H]12 (stereo partly specified) the results were hcDAF-12 act -3.6, ssDAF12 agonist -1.5, DAX1 inh-1 -0.9 and hgDAF12 agonist 0.6.
`Cc1ccnc(NC(=O)C2COc3ccccc3O2)c1` (stereo unspecified) gave hcDAF-12 act 3.2, ssDAF12 agonist 0.2, DAX1 inh-1 3.8*, DAX1 inh-2 2.9, hgDAF12 agonist 13.7*, hgDAF12 ag 16.9* and LXRb DAF12 ctr 0.8.
Screening CC(=O)Oc1ccc(C(=O)[C@H]2[C@H]3C(=O)N(c4ccc(C)cc4)C(=O)[C@H]3[C@@H]3C=CC=NN32)cc1 returned hcDAF-12 act 5.9*, ssDAF12 agonist 0.2, DAX1 inh-1 1.9, DAX1 inh-2 -0.1, hgDAF12 agonist 16.3*, hgDAF12 ag 7.9 and LXRb DAF12 ctr 0.2.
COc1ccc(NC(=O)C2=Cc3cccc(OC)c3OC2)cc1 was read as hcDAF-12 act 0.4, ssDAF12 agonist -1.0, DAX1 inh-1 1.8, DAX1 inh-2 1.5, hgDAF12 agonist 14.7*, hgDAF12 ag 10.1 and LXRb DAF12 ctr 0.5.
